Reference: publication PMC7862700, “An all-to-all approach to the identification of sequence-specific readers for epigenetic DNA modifications on cytosine”

Legend:
Test in all cases: DAPPL (digital affinity profiling via proximity ligation, sequencing); 10 mM Tris-HCl pH 7.5, 50 mM NaCl, 1 mM DTT, 4% glycerol, room temperature, 30 min; GST-TFs on glutathione beads, 16-mer random dsDNA library, 0.1% formaldehyde crosslink after washing; high values mean tight binding
FLI1 = target: T1, FLI1 (Homo sapiens, UniProt Q01543 1-452); details: protein: recombinant; tags: N-terminal GST; dsDNA, one strand shown
T1 sequence: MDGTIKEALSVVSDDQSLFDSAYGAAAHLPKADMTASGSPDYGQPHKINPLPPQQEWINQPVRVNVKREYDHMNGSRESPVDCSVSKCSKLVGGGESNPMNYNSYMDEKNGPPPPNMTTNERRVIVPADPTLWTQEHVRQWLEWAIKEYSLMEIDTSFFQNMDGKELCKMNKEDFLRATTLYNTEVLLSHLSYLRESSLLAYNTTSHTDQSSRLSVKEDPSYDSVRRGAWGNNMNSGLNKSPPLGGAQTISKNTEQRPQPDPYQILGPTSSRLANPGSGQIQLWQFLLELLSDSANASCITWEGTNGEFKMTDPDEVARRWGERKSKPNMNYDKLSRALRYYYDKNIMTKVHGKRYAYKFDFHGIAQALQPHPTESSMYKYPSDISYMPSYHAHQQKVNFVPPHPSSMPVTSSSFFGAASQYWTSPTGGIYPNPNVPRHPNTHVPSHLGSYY
How it was run: (§1)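 Pools were built from human transcription factors expressed in yeast as GST fusions, captured on glutathione beads and DNA-barcoded, along with a tag-only sample. Incubation with 200 nmole of a 16-mer random double-stranded DNA library lasted 30 min at room temperature in Tris/NaCl/DTT/glycerol buffer, and was followed by washing, 0.1% formaldehyde crosslinking, proximity ligation, PCR amplification and Illumina NextSeq500 sequencing. Binding signal is the quotient of each hexamer's read frequency for a factor and its frequency for the tag-only sample.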

ELK1 = target: T2, ELK1 (Homo sapiens, UniProt P19419 1-428); details: protein: recombinant; tags: N-terminal GST; dsDNA, one strand shown
T2 sequence: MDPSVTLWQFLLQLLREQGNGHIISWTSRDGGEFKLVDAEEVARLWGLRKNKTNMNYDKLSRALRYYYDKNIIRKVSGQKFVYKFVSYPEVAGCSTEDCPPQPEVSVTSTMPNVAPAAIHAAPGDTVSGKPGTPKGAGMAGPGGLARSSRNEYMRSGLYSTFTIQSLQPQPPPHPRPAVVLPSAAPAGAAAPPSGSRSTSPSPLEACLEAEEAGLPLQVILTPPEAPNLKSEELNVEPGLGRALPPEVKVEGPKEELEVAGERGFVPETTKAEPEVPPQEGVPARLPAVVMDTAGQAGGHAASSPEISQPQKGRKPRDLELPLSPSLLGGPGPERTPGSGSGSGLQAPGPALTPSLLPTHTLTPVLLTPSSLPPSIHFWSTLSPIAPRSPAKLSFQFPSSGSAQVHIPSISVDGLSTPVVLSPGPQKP
How it was run: as §1

GABPA = target: T3, GABPA (Homo sapiens, UniProt Q06546 1-454); details: protein: recombinant; tags: N-terminal GST; dsDNA, one strand shown
T3 sequence: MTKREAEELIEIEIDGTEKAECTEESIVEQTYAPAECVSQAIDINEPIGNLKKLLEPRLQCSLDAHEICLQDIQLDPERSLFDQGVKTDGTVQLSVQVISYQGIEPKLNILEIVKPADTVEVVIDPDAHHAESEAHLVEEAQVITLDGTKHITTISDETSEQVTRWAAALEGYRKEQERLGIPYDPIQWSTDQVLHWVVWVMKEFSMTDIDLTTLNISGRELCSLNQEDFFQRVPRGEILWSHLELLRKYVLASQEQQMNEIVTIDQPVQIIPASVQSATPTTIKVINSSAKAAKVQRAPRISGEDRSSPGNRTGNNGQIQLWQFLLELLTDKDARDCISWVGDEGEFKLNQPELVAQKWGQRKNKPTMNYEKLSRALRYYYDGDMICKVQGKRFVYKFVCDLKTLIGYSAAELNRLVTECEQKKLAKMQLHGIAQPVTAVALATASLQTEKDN
How it was run: as §1

ERG = target: T4, ERG (Homo sapiens, UniProt P11308 1-479); details: protein: recombinant; tags: N-terminal GST; dsDNA, one strand shown
T4 sequence: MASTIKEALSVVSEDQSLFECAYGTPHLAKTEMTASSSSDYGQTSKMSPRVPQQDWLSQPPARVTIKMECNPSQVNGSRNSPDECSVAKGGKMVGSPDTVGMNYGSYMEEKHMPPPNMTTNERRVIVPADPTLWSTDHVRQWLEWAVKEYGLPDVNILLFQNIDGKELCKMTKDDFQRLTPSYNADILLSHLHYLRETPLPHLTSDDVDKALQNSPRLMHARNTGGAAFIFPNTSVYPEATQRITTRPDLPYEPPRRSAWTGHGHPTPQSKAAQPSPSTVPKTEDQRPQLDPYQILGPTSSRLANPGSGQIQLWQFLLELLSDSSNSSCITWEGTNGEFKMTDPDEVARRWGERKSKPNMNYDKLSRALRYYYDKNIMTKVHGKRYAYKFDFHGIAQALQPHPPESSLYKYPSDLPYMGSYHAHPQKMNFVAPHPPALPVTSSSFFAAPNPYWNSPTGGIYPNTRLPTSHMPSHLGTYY
How it was run: as §1

ELF1 = ELF1 (Homo sapiens, UniProt P32519 1-619); details: protein: recombinant; tags: N-terminal GST; dsDNA, one strand shown
How it was run: as §1

EHF = target: T5, EHF (Homo sapiens, UniProt Q9NZC4 1-300); details: protein: recombinant; tags: N-terminal GST; dsDNA, one strand shown
T5 sequence: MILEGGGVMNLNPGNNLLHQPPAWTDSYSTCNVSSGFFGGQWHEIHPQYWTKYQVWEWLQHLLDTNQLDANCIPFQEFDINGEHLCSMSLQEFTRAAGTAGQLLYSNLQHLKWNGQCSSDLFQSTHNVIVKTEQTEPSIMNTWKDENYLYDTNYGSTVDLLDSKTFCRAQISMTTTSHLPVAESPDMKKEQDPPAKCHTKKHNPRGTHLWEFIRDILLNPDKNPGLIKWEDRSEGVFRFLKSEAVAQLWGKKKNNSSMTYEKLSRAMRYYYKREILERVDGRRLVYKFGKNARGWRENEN
How it was run: as §1

SPI1 = SPI1 (Homo sapiens, UniProt P17947 1-270); details: protein: recombinant; tags: N-terminal GST; dsDNA, one strand shown
How it was run: as §1

SPIB = SPIB (Homo sapiens, UniProt Q01892 1-262); details: protein: recombinant; tags: N-terminal GST; dsDNA, one strand shown
How it was run: as §1

ELK3 = target: T6, ELK3 (Homo sapiens, UniProt P41970 1-407); details: protein: recombinant; tags: N-terminal GST; dsDNA, one strand shown
T6 sequence: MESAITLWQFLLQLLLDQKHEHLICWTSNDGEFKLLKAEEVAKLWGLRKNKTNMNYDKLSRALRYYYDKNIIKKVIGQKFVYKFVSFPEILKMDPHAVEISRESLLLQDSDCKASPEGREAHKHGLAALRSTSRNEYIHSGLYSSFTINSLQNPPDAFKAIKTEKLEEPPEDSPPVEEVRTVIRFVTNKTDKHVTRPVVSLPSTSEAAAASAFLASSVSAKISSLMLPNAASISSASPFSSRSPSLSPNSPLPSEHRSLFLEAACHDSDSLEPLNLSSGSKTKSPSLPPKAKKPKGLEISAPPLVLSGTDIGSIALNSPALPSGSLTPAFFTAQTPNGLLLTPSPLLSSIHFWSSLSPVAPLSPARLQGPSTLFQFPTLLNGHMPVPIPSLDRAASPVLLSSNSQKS
How it was run: as §1

FEV = target: T7, FEV (Homo sapiens, UniProt Q99581 1-238); details: protein: recombinant; tags: N-terminal GST; dsDNA, one strand shown
T7 sequence: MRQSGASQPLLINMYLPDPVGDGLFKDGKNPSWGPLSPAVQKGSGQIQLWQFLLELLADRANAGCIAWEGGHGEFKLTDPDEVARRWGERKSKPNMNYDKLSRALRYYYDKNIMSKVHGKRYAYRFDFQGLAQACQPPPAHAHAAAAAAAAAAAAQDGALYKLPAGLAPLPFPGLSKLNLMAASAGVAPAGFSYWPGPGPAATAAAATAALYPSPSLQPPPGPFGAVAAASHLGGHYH
How it was run: as §1

ETV5 = ETV5 (Homo sapiens, UniProt P41161 1-510); details: protein: recombinant; tags: N-terminal GST; dsDNA, one strand shown
How it was run: as §1

HSF1 = HSF1 (Homo sapiens, UniProt Q00613 1-529); details: protein: recombinant; tags: N-terminal GST; chain copies: 3; dsDNA, one strand shown
How it was run: as §1

SPIC = target: T8, SPIC (Homo sapiens, UniProt Q8N5J4 1-248); details: protein: recombinant; tags: N-terminal GST; dsDNA, one strand shown
T8 sequence: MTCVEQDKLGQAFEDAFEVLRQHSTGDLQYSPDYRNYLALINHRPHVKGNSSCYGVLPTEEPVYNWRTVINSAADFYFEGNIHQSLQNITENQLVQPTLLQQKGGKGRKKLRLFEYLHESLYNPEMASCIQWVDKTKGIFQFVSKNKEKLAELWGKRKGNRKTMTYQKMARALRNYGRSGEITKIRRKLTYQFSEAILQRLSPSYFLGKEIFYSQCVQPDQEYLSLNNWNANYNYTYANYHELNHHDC
How it was run: as §1

ELF4 = ELF4 (Homo sapiens, UniProt Q99607 1-663); details: protein: recombinant; tags: N-terminal GST; dsDNA, one strand shown
How it was run: as §1

ELK4 = target: T9, ELK4 (Homo sapiens, UniProt P28324-2 1-405); details: protein: recombinant; tags: N-terminal GST; dsDNA, one strand shown
T9 sequence: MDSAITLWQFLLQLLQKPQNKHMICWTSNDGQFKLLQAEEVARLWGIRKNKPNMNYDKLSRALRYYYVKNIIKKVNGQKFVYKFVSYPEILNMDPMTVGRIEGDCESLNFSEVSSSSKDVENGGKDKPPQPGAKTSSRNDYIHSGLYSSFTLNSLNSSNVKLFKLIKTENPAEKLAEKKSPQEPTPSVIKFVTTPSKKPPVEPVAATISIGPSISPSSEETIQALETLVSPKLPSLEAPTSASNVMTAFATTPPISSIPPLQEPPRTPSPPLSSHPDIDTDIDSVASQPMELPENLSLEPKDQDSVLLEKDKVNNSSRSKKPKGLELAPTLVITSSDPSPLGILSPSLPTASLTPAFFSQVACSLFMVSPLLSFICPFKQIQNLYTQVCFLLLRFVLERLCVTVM
How it was run: as §1

ETV2 = target: T10, ETV2 (Homo sapiens, UniProt O00321 1-342); details: protein: recombinant; tags: N-terminal GST; dsDNA, one strand shown
T10 sequence: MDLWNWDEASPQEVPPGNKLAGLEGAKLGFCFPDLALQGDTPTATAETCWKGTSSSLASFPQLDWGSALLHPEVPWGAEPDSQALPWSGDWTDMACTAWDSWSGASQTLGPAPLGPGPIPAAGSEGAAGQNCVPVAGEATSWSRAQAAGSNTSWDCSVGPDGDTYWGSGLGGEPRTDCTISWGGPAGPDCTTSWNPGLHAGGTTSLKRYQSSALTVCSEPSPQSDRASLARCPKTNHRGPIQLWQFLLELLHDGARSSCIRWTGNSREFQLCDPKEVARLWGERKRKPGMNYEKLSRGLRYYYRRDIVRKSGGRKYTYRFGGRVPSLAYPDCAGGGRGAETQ
How it was run: as §1

ELF3 = target: T11, ELF3 (Homo sapiens, UniProt P78545 1-371); details: protein: recombinant; tags: N-terminal GST; dsDNA, one strand shown
T11 sequence: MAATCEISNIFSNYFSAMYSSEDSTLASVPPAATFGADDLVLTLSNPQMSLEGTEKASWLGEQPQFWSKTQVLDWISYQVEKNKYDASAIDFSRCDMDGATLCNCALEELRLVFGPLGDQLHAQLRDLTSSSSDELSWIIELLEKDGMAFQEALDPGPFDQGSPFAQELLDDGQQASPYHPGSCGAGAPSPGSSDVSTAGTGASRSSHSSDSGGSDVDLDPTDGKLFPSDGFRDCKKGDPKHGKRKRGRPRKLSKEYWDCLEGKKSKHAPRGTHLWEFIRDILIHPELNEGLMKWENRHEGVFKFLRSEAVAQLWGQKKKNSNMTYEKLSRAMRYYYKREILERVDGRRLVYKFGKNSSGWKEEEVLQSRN
How it was run: as §1

CRX = CRX (Homo sapiens, UniProt O43186 1-299); details: protein: recombinant; tags: N-terminal GST; dsDNA, one strand shown
How it was run: as §1

ETV1 = ETV1 (Homo sapiens, UniProt P50549 1-477); details: protein: recombinant; tags: N-terminal GST; dsDNA, one strand shown
How it was run: as §1

ELF4, sequence (Q99607 whole entry): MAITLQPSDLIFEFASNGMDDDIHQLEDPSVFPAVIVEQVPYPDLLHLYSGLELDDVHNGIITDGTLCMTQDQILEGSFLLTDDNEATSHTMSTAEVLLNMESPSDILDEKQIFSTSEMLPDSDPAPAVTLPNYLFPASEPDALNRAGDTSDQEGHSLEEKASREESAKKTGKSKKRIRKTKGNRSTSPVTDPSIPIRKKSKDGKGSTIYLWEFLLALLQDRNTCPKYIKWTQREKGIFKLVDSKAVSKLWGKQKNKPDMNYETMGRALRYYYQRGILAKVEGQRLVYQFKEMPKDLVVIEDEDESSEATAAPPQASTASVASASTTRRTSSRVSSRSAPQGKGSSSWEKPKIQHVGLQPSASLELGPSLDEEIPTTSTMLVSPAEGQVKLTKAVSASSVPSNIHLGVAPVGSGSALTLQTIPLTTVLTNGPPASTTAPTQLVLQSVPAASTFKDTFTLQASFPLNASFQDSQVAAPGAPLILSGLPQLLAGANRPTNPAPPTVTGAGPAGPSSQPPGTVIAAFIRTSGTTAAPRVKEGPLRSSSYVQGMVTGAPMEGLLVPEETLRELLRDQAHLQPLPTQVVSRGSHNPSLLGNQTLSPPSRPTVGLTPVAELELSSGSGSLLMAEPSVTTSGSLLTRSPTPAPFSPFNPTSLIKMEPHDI
CRX, sequence (O43186 whole entry): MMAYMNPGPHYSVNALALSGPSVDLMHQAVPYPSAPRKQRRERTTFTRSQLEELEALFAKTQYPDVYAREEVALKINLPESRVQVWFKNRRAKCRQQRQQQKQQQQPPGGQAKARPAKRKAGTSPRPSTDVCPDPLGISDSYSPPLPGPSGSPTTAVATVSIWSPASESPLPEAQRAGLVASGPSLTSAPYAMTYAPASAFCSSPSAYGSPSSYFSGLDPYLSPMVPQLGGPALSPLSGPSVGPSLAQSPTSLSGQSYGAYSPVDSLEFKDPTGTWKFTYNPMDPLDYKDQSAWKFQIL
ETV5, sequence (P41161 whole entry): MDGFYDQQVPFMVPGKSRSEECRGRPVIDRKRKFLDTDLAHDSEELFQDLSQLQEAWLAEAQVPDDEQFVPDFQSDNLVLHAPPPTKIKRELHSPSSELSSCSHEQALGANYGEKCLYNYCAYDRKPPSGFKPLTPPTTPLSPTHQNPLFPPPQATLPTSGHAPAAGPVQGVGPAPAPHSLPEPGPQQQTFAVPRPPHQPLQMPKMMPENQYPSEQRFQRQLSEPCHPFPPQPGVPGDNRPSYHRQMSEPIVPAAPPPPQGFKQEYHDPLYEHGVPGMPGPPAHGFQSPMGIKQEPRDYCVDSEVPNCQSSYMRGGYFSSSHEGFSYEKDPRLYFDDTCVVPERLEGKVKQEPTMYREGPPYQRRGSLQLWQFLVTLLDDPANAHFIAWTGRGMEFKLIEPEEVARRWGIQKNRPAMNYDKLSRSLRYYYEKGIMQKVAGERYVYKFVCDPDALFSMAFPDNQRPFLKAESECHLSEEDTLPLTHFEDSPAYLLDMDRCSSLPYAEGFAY
ETV1, sequence (P50549 whole entry): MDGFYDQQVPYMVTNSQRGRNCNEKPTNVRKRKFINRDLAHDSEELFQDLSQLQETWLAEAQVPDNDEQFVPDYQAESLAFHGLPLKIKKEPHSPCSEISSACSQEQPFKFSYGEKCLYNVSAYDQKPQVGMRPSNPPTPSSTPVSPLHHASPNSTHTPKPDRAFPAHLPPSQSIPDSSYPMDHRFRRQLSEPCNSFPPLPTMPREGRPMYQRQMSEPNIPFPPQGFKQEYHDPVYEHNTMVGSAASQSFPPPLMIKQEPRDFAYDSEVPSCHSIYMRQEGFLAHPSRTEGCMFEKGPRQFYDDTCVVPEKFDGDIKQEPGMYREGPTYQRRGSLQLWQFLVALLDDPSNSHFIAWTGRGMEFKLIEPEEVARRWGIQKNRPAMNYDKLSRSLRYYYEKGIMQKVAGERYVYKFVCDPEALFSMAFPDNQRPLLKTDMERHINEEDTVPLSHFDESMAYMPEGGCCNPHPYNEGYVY
SPIB, sequence (Q01892 whole entry): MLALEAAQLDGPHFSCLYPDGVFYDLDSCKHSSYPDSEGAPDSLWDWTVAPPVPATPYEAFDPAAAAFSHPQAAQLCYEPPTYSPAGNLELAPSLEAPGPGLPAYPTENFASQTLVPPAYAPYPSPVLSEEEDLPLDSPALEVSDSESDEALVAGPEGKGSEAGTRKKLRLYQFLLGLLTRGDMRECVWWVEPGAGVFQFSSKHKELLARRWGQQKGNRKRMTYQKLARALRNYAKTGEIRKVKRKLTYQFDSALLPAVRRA
ELF1, sequence (P32519 whole entry): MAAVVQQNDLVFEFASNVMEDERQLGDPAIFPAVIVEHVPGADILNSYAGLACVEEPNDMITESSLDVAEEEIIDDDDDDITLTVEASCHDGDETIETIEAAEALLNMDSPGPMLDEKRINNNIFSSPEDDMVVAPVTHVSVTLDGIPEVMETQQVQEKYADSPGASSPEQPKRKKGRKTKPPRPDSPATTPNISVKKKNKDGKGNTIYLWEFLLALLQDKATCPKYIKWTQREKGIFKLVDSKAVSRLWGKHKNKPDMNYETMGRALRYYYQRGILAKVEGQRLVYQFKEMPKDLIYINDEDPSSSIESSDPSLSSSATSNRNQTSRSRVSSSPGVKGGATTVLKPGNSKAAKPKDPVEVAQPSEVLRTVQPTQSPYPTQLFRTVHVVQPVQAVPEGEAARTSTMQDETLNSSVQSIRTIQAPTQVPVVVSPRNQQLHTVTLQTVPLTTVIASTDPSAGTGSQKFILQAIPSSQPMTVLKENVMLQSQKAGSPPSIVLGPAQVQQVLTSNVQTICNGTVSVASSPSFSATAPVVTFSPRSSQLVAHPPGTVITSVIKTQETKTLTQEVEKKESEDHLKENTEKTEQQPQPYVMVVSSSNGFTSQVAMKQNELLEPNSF
HSF1, sequence (Q00613 whole entry): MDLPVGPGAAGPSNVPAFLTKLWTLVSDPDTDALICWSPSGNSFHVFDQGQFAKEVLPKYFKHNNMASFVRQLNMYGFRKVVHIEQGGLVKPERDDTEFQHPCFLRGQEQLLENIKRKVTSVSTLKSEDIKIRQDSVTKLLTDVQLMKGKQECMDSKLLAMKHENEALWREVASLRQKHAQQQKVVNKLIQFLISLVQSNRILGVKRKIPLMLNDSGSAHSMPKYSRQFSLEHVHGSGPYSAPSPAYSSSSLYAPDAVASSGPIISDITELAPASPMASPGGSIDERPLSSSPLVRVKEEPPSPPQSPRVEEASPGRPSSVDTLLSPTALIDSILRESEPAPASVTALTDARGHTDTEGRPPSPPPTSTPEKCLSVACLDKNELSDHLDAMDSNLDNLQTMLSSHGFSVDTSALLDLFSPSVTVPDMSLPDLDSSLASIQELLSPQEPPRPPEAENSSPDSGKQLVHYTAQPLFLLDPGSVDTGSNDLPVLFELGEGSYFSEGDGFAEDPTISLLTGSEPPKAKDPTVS

Sequence: TTTCGA
- binding signal (FLI1): 1.36 fold enrichment (6-mer frequency, TF over GST control)
- binding signal (ELK1): 1.45 fold enrichment (6-mer frequency, TF over GST control)
- binding signal (GABPA): 1.51 fold enrichment (6-mer frequency, TF over GST control)
- binding signal (ERG): 1.37 fold enrichment (6-mer frequency, TF over GST control)
- binding signal (ELF1): 1.56 fold enrichment (6-mer frequency, TF over GST control)
- binding signal (EHF): 1.49 fold enrichment (6-mer frequency, TF over GST control)
- binding signal (SPI1): 1.35 fold enrichment (6-mer frequency, TF over GST control)
- binding signal (SPIB): 1.48 fold enrichment (6-mer frequency, TF over GST control)
- binding signal (ELK3): 1.52 fold enrichment (6-mer frequency, TF over GST control)
- binding signal (FEV): 1.48 fold enrichment (6-mer frequency, TF over GST control)
- binding signal (ETV5): 1.54 fold enrichment (6-mer frequency, TF over GST control)
- binding signal (HSF1): 2.5 fold enrichment (6-mer frequency, TF over GST control)
- binding signal (SPIC): 1.18 fold enrichment (6-mer frequency, TF over GST control)
- binding signal (ELF4): 1.57 fold enrichment (6-mer frequency, TF over GST control)
- binding signal (ELK4): 1.5 fold enrichment (6-mer frequency, TF over GST control)
- binding signal (ETV2): 1.32 fold enrichment (6-mer frequency, TF over GST control)
- binding signal (ELF3): 1.39 fold enrichment (6-mer frequency, TF over GST control)
- binding signal (CRX): 1.86 fold enrichment (6-mer frequency, TF over GST control)
- binding signal (ETV1): 1.5 fold enrichment (6-mer frequency, TF over GST control)
